D2 antagonist – antagonists of human D2 dopamine receptor | HEK293 TREx D2 cells, calcium flux, dopamine EC80 | 340,000 tested, 2% active | inhibition, % at 10 µM; in the data active = inhibition above about 30%; inactive = below that, where a call was filed; note: 0% is about no effect
Target sequence (P14416 whole entry, looked up): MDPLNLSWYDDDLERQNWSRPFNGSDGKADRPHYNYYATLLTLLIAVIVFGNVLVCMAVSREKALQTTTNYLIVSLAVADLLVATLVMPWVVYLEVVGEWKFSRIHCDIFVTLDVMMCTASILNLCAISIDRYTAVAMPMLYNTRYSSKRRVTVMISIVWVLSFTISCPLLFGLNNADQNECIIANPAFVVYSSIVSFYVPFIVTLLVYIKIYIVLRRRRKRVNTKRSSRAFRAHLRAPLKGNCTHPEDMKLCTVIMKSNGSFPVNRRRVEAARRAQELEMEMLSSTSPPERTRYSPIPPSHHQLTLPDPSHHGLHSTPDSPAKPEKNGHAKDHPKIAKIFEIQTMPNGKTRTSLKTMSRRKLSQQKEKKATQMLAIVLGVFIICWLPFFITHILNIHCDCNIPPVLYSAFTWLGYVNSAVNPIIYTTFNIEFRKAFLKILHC
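Measurement of antagonist activity uses fluorescent calcium dye in inducible HEK293 T-REx D2 cells: 10 s baseline, compound addition with 180 s read, EC80 dopamine addition with a further 180 s read.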
D2 ag-1 – agonists of human D2 dopamine receptor; P14416; HEK293 T-REx D2 cells, calcium flux agonist mode; activation, % at 2 µM; 340,000 tested, 0.53% active; AID 485358;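 active = activation over 3 SD above normal in the single-dose calcium agonist read, cut at about 30% in these data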; note: 0% is about no effect
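In this primary screen, compounds producing a positive calcium signal within 180 s of addition to tetracycline-induced, force-coupled HEK293 Trex D2 cells are flagged; cells are dye-loaded with a no-wash calcium kit beforehand.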
D2 PAM-1 – positive allosteric modulators of human D2 dopamine receptor. P14416. AID 485347. 340,000 tested, 0.34% active. HEK293 T-REx D2, calcium flux, EC20 dopamine potentiation. potentiation, % at 10 µM;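 active = potentiation over 3 SD above the plate norm, cut at about 30% in these data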; note: 0% is about no effect
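Using a no-wash calcium dye in inducible, force-coupled HEK293 Trex cells expressing D2, we tracked fluorescence each second for 180 s after compound, then for 180 s after EC20 dopamine to detect augmented signalling.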
D2 PAM-2 – human D2 receptor positive allosteric modulation. P14416. DiscoveRx D2 beta-arrestin cells, luminescence, 90 min; 100% = 57 uM dopamine signal. potentiation, % (concentration not given with the values). 360,000 tested, 0.23% active. AID 624464; in the data active = potentiation above about 50%; inconclusive = mostly about 30% to 49%
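PathHunter D2 cells, attached overnight at 37 deg C, received compound in DMSO plus dopamine at EC20 (50 nM final) for 90 min at 37 deg C. Beta-arrestin recruitment was read as luminescence after 1 h with detection reagent at ambient temperature.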
D2 ag-2 – agonists of human D2 dopamine receptor (beta-arrestin); activation, % (test concentration not listed); 360,000 tested, 0.084% active; AID 624465; DiscoveRx PathHunter D2 beta-arrestin, luminescence, 90 min; 100% = 57 uM dopamine signal; in the data active = activation above about 40%; inconclusive = between about 15% and that limit
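Agonist mode: compounds alone added to overnight-plated D2 PathHunter cells for 90 min at 37 C, with 57 uM final dopamine (EC100) defining full response. Beta-arrestin recruitment detected by chemiluminescent reagent, read after 1 h at ambient temperature.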
* = called active by the depositor; ? = inconclusive; . = no result shown. Rows were chosen to be rich in hits. Some 2.4% of all compounds tested hit in one or more screens of this group.

SMILES	D2 antagonist	D2 ag-1	D2 PAM-1	D2 PAM-2	D2 ag-2
CC1(C)CC(=O)C(C=NCCc2ccc(S(N)(=O)=O)cc2)=C(O)C1	.	.	.	-4.2	-1.7
COCCNC(=O)c1ccc(Cn2c(SCC(=O)NC(C)C)nc3ccccc3c2=O)cc1	.	-1.5	3.0	.	.
Cc1ccc(S(=O)(=O)C(CNC(=O)COc2ccc(Cl)cc2)c2ccco2)cc1 (stereo unspecified)	.	-1.1	-2.1	.	.
Brc1cccc(OCCCNC2CCCC2)c1	57.6*	7.8	-26.2	-23.6	-5.6
C[C@@H]1O[C@@H](Oc2c(-c3ccc(O)c(O)c3)oc3cc(O)cc(O)c3c2=O)[C@H](O)[C@H](O)[C@H]1O	.	.	.	10.7	-5.9
CC(=O)c1cc2c(cc1NC(=O)CSc1nnc(C3CC3)n1C)OCO2	.	.	.	-13.2	-2.2
O=C(Nn1cnc2ccccc2c1=O)c1c(F)cccc1F	2.9	1.2	-1.8	-12.4	-3.3
COCCCNC(=O)CNC(=O)c1nn(-c2ccc(OC)c(Cl)c2)c(=O)c2ccccc12	50.0*	0.4	-1.7	-3.3	2.8
CCOC(=O)C1CCCN(Cc2ccc(OCc3ccccc3)cc2)C1 (stereo unspecified)	86.1*	9.9	-38.0	-83.5	-1.0
Cc1cc(-n2c(C)cc(C(=O)COc3ccc(F)c(F)c3)c2C)no1	30.0*	0.1	-15.3	0.1	9.3
COc1ccc(/C(C)=N/NC(=O)c2nnn(-c3nonc3N)c2-c2ccccc2)cc1	5.8	31.2*	16.8	-4.9	-0.7
O=C(NNC(=O)C1C2C=CC(C2)C1C(=O)O)c1cc(Cl)ccc1O (stereo unspecified)	10.1	0.2	11.8	-11.7	-1.3
CCCc1cc(=O)[nH]c(SCC(=O)NC(=O)NC2CCCC2)n1	32.1*	0.6	-14.5	-14.5	1.2
CCCCC(=O)OCc1nc2ccccc2s1	-9.3	-0.2	42.4*	-23.3	-11.0
Cc1ccc(NC2=C/C(=N/S(=O)(=O)c3cccs3)c3ccccc3C2=O)cc1	-20.1	0.3	3.9	57.8*	14.0
COc1ccc2c(c1)-c1nc(NC(=O)c3ccco3)sc1CC2	4.9	-1.1	1.9	0.7	3.0
Cc1ccc(S(=O)(=O)NC(=O)NN2CCCCCC2)cc1	34.4*	1.9	3.5	-12.2	-4.6
CS(=O)(=O)N1CCC(C(=O)N2CCN(c3cccc(Cl)c3)CC2)CC1	7.4	0.2	.	-3.6	3.1
Cc1ccc(C(=O)NNC(=S)NC(=O)c2ccccc2)cc1	.	.	.	-26.6	-5.3
Cc1ccc(S(=O)(=O)Nc2cc(C)c(O)c(S(=O)(=O)c3ccc(C)cc3)c2)cc1	4.0	-0.7	-10.8	87.6*	13.1
CC(C)c1nc2ccc(NC(=O)C34CC5CC(CC(C5)C3)C4)cc2[nH]1	33.3*	0.3	22.0	-16.6	-1.8
CCCCCCc1cc2cc(-c3cn4c(n3)sc3cc(OC)ccc34)c(=O)oc2cc1O	.	-0.4	.	.	.
CCOC(=O)C1CCCN(c2ncnc3c2cnn3-c2ccc(C)c(Cl)c2)C1 (stereo unspecified)	.	0.0	.	.	.
O=C(CSc1nnc(CNC(=O)c2c(F)cccc2Cl)o1)Nc1ccccc1F	.	0.0	4.3	.	.
COc1ccccc1N1C(=O)CSC1=S	-2.4	0.4	31.8*	-3.5	-2.8
SMILES	D2 antagonist	D2 ag-1	D2 PAM-1	D2 PAM-2	D2 ag-2
CN(C)c1ccc(CNC(=O)C2CCN(C(=O)c3ccc(-n4ccc5ccccc54)s3)CC2)cc1	.	-0.4	3.1	.	.
Cc1ccc(NC(=O)CSCC#N)cc1	87.4*	0.4	-18.4	-0.4	-0.1
CCSc1nnc2c(n1)OC1(CCCC1)Nc1ccccc1-2	38.7*	-1.6	1.0	1.0	-2.0
Clc1cccc(-c2ccc(CNCCCN3CCOCC3)o2)c1	91.6*	-1.3	-20.8	-19.6	-2.9
O=C(NCC(c1ccco1)N1CCN(c2ccccc2F)CC1)c1cccs1 (stereo unspecified)	-29.6	-0.6	9.1	4.0	?
O=C(CC1SCCNC1=O)Nc1cc(Cl)cc(Cl)c1 (stereo unspecified)	.	.	.	-6.0	-1.3
COc1ccc(CSc2nc(C)cc(=O)[nH]2)cc1Br	2.7	1.2	2.2	-0.2	-1.2

Bioassay records: PubChem, National Center for Advancing Translational Sciences (NCATS)
